Test [1] in a line: compounds binding Alexa647 anti-His antibody – biochemical, small-molecule microarray, 635 nm fluorescence, artefact control for SMM control protein annotation, primary screen (AID 1128).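 Also: score merges feature fluorescence with signal-to-noise for each printed compound spot.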 To be noted: higher = more signal.
The subject of test [2] is Human papillomavirus type 1a E7 protein (residues 1-88). The experiment in a line: HPV1a E7 small-molecule binders, primary screen, biochemical, small-molecule microarray, residues 1-88, 635 nm (AID 1129). Conditions: small-molecule microarray binding, fluorescence 635 nm; higher = more signal.
Test [3] deals with Focal adhesion kinase 1 (Homo sapiens) (UniProt Q05397). The experiment in a line: PTK2 protein binding on printed compound slides – biochemical, small-molecule microarray, 635/667 nm fluorescence, BSA, DTT, primary screen (AID 1130).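 Also: composite of spot emission at 667 nm and signal to noise over triplicate slides.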 To be noted: 635 nm fluorescence, higher = more signal.
Chain of Focal adhesion kinase 1 (Homo sapiens) (Q05397 whole entry, looked up): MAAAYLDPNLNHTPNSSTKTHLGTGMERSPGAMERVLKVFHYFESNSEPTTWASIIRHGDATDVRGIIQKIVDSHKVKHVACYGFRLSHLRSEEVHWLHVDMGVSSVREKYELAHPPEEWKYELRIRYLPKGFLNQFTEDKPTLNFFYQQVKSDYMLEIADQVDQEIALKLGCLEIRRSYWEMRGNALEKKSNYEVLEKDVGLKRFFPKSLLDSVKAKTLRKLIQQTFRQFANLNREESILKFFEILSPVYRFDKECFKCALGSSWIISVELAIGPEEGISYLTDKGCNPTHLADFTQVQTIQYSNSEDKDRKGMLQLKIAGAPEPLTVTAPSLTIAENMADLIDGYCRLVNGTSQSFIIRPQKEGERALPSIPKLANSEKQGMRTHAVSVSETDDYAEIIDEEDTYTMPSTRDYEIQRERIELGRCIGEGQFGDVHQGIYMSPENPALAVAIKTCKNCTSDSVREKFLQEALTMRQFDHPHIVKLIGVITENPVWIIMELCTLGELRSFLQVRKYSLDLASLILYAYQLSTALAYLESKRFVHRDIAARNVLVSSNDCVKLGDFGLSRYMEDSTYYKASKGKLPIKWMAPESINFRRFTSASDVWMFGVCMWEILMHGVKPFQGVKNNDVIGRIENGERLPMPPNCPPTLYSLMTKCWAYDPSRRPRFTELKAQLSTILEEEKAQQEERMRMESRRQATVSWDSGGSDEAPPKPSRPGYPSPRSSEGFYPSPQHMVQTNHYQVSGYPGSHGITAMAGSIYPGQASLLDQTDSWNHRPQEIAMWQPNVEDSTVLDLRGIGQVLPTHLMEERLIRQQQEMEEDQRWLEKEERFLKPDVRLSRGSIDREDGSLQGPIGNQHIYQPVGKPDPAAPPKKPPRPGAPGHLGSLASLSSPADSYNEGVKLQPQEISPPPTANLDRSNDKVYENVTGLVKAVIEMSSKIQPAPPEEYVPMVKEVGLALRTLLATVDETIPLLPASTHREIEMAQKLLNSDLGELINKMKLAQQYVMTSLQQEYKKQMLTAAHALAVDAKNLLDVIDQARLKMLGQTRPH
Test [4] deals with Fibrinogen (Alexa647-labelled). The experiment in a line: Alexa647-fibrinogen binding to printed small molecules – biochemical, small-molecule microarray, 635/667 nm fluorescence, artefact control for SMM control-protein annotation, profiling panel (AID 1131).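 Also: z-score merges 667 nm fluorescence with per-spot signal-to-noise over triplicate slides.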 To be noted: fibrinogen-A647 binding fluorescence, higher = more signal.
Test [5] addresses Follistatin (Homo sapiens) (UniProt P19883). The experiment in a line: FST protein binding to printed compounds – biochemical, small-molecule microarray, 635/667 nm fluorescence, primary screen (AID 1132). To be noted: 635 nm fluorescence, higher = more signal.
Test [6] deals with Fibroblast growth factor 2 (Homo sapiens) (UniProt P09038). Description: basic fibroblast growth factor binding to printed compounds – biochemical, small-molecule microarray, 635/667 nm fluorescence, primary screen (AID 1133). To be noted: FGF2, fluorescence 635/667, higher = more signal.
Chain of Fibroblast growth factor 2 (Homo sapiens) (P09038 whole entry, looked up): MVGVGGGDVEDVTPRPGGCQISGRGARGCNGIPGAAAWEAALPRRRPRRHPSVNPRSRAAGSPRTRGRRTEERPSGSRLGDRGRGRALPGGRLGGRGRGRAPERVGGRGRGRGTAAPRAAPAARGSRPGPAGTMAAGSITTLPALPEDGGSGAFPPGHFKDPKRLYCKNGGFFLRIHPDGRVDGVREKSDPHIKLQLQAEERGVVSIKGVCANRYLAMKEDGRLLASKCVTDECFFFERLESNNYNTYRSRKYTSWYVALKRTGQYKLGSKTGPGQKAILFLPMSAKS
Test [7] is described as follows: JC-1 mitochondrial potential readout, lung cancer cells – cell-based, A549, JC-1 fluorescence, basal, 24 h, 100 nL, profiling panel (AID 1138).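 Also: A549 lung adenocarcinoma cells under basal conditions with no added stimulus; test concentration not given here.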 Conditions: higher = more signal.
The next test has as its system Lefty1. Description: Lefty1 protein binding to printed compounds – biochemical, small-molecule microarray, 635/667 nm fluorescence, primary screen (AID 1139). To be noted: fluorescence 635/667, higher = more signal.
Test [8] relates to wheat germ agglutinin (Triticum aestivum), Alexa647-labelled. Description: Alexa647-WGA lectin binding to printed small molecules – biochemical, small-molecule microarray, 635/667 nm fluorescence, artefact control for SMM control-protein annotation, profiling panel (AID 1140).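 Also: score merges 667 nm feature emission with signal to noise over triplicate slides.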 Conditions: WGA-A647 binding, 635 nm fluorescence, higher = more signal.
Test [9] deals with Luciferin 4-monooxygenase (Photinus pyralis) (UniProt P08659). The experiment in a line: inhibition of purified Photinus pyralis luciferase – biochemical, luminescence, purified enzyme, 2006 set, primary screen (AID 1141).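 Also: cell-free assay with purified firefly luciferase at 100 ng per well in PBS; test concentration not given here.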 Conditions: purified firefly luciferase, SteadyGlo luminescence, 30 min; higher = more signal, called active from +8 up or from −8 down.
Chain of Luciferin 4-monooxygenase (Photinus pyralis) (P08659 whole entry, looked up): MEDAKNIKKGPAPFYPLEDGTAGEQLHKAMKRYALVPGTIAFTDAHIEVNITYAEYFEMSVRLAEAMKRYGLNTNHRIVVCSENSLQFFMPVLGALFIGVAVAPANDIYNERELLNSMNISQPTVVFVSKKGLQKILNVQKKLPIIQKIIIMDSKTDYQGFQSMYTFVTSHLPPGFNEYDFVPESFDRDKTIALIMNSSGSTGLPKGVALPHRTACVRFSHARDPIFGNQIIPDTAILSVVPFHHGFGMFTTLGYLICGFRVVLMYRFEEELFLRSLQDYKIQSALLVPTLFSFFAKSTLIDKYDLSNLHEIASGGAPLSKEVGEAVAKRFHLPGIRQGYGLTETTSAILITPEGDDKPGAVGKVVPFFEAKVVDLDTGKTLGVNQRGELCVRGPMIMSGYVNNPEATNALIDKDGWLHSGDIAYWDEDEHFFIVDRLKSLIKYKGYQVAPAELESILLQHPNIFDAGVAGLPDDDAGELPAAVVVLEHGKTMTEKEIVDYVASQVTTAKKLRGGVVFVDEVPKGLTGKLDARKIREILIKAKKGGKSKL
Test [10] has as its system Wnt5a (protein binding on small-molecule microarray). Description: small molecules binding Wnt5a protein – biophysical, small-molecule microarray, 635/667 nm fluorescence, primary screen (AID 1142).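 Also: fluorescence read at 667 nm with signal to noise per printed feature.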 To be noted: 635 nm fluorescence, higher = more signal.
Test [11] in a line: ATP-based viability of Huh7 replicon cells – cell-based, CellTiter-Glo luminescence, basal, 48 h, cytotoxicity control for HCV replication inhibitor project, primary screen (AID 1143).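 Also: Huh7 hepatoma cells carrying a hepatitis C replication reporter with no stimulus; test concentration not given here.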 Conditions: higher = more signal, called active from +8 up or from −8 down. (In antiviral work, replicon cells carry a viral genome segment that copies itself.)
Test [12] can be described thus: Pseudomonas biofilm growth suppression – PAO1 strain, BacTiter-Glo luminescence, LB-PBS, primary screen (AID 1144). Conditions: P. aeruginosa PAO1 biofilm, 12 h, higher = more signal.
Test [13] in a line: basal CRE-LacZ reporter activity in PC12 – cell-based, unstimulated, primary screen (AID 1145). Conditions: no forskolin, luminescence, 4.5 h, higher = more signal, called active from +8 up or from −8 down.
A short description of test [14]: forskolin-driven CRE-LacZ activity in PC12 – cell-based, CRE-LacZ reporter, forskolin-stimulated, primary screen (AID 1146).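 Also: PC12 cells with 6xCRE LacZ reporter stimulated by forskolin 10 µM; beta-galactosidase reporter signal reflecting CREB driven transcription.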 Conditions: luminescence, 4.5 h, higher = more signal, called active from +8 up or from −8 down.
Test [15] has as its target Streptavidin (Streptomyces avidinii) (UniProt P22629). The experiment in a line: compounds binding control protein streptavidin – biophysical, small-molecule microarray, 635/667 nm fluorescence, artefact control for SMM compound annotation, primary screen (AID 1147).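 Also: signal reflects streptavidin binding to arrayed compounds as a control protein.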 Conditions: higher = more signal.
Test [16] in a line: probe aInhba binding on compound microarray – biochemical, small-molecule microarray, 635/667 nm fluorescence, primary screen (AID 1148).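 Also: score merges 667nm spot fluorescence with signal-to-noise for antibody binding to printed compounds.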 Conditions: higher = more signal.
The target in test [17] is Torsin-1A (Homo sapiens) (UniProt O14656). Description: TOR1A wild-type binding on microarray – cell lysate, small-molecule microarray, lysate, 635/667 nm, primary screen (AID 1149). Conditions: COS7 hTOR1A-WT lysate, 635 nm fluorescence, higher = more signal.
Chain of Torsin-1A (Homo sapiens) (O14656 whole entry, looked up): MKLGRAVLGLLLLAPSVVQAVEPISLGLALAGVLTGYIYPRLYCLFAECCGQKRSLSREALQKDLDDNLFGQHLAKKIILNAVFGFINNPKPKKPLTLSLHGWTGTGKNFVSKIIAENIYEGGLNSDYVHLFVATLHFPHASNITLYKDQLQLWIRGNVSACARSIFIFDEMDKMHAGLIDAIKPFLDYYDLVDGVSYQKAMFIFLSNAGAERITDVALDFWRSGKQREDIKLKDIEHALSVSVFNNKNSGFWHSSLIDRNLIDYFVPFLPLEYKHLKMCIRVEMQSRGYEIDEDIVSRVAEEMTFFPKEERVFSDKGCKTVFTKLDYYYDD
Test [18] has the same target. Description: torsin A mutant lysate binding on microarrays – cell lysate, small-molecule microarray, COS7 lysate, 635/667 nm fluorescence, primary screen (AID 1150).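 Also: score pools 667 nm emission and signal to noise measuring lysate protein binding.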 To be noted: COS7 hTOR1A mutant lysate, 635 nm fluorescence, higher = more signal.
Test [19] relates to Sonic hedgehog protein (Shh). The experiment in a line: Sonic hedgehog microarray binding compounds – biochemical, small-molecule microarray, 635/667 nm fluorescence, primary screen (AID 1151).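 Also: Shh protein binding to compounds spotted on small-molecule microarray slides; score combines spot fluorescence intensity with signal-to-noise across triplicate slides.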 To be noted: 635 nm fluorescence, higher = more signal.

Active and inactive are the calls of the source. Unless noted, no rule for the calls is given here.

Chain of Follistatin (Homo sapiens) (P19883 whole entry, looked up): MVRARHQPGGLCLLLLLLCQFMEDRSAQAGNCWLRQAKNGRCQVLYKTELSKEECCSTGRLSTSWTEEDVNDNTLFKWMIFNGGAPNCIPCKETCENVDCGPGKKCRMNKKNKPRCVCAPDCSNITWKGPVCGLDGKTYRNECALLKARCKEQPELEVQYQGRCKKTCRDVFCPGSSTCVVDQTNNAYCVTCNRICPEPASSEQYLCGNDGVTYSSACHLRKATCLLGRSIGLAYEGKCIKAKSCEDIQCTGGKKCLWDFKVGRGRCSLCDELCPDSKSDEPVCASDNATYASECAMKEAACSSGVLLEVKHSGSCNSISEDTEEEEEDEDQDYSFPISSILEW
Chain of Streptavidin (Streptomyces avidinii) (P22629 whole entry, looked up): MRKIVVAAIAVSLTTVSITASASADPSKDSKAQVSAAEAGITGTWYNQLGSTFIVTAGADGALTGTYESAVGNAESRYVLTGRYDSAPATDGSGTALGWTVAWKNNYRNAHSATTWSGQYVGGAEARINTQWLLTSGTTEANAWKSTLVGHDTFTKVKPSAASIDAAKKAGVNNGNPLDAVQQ

Regarding `COCCOC(=O)N1C(=O)[C@@]2(c3cc(C#CC4(O)CCCCCC4)ccc31)[C@H](C(=O)N1CCc3cc(OC)c(OC)cc3C1)[C@H]1C(=O)O[C@H](c3ccccc3)[C@H](c3ccccc3)N1[C@@H]2c1ccc(O)cc1`, the composite z-score in [1] worked out at 2.17; in [2], 1.23; in [3] it was 0.427; in test [4], 0.853; in test [5], 1.26; in test [6], 1.1. The composite z-score was found to be 0.594 in the test on Lefty1; 0.972 in [8]; 0.869 in test [10]; 0.398 in test [15]; 0.306 in test [16]; 1.25 with Torsin-1A (Homo sapiens) [17]. Also, the composite z-score in the test with Torsin-1A (Homo sapiens) [18] stood at 0.538; in test [19] it was 0.774. Moreover, the z-score was -0.791 in [7]; -0.604 (inactive) in [9]; -1.83 (inactive) in test [11]; 0.0231 (inactive) in [12]; 1.68 (inactive) in test [13]; 8.06 (active) in test [14].

Regarding `COCCCNC(=O)[C@@H]1c2ccccc2C(=O)N(C2CCCCC2)[C@H]1c1ccc(CO)cc1`, the composite z-score is 3.06 in test [1]; -0.668 in test [2]; 0.183 in test [3]; -0.927 in [4]; -0.388 in test [5]; -0.658 in [6]. Besides, the composite z-score in the test on Lefty1 is -1.19; in test [8], -0.365; in test [10] it was -0.384; in test [15], -0.59; in test [16], -0.0963; with Torsin-1A (Homo sapiens) [17], 0.691. The composite z-score in the test with Torsin-1A (Homo sapiens) [18] was -1.51; in test [19], -0.759. Further, the z-score was 0.705 in test [7]; -0.0838 (inactive) in test [9]; -4.86 (inactive) in [11]; -0.303 (inactive) in [12]; -0.385 (inactive) in [13]; 0.656 (inactive) in test [14].

As for `CC1(C)OC[C@@]23C=C(Br)[C@@H](C[C@H]12)[C@@]1(CO1)C3=O`, the composite z-score in test [1] was found to be 0.424; in test [2], 0.62; in test [3], 0.139; in test [4], 0.149; in test [5], 0.369; in test [6], 0.122. For the same compound, the composite z-score in the test with Lefty1 is 0.439; in test [8], 0.0477; in test [10] it was 0.0405; in test [15], -0.0131; in [16], -0.0331; with Torsin-1A (Homo sapiens) [17], 0.667. In addition, the composite z-score with Torsin-1A (Homo sapiens) [18] came to 0.483; in test [19], 0.474. Moreover, the z-score in test [7] was 0.582; in test [9], -0.0228 (inactive); in [11], 0.661 (inactive); in test [12] it was 0.844 (inactive); in test [13], 0.494 (inactive); in test [14], 0.925 (inactive).

For `COCCOC(=O)N1C(=O)[C@@]2(c3cc(C#Cc4ccc(OC)cc4)ccc31)[C@H](C(=O)Nc1nc3ccccc3s1)[C@H]1C(=O)O[C@H](c3ccccc3)[C@H](c3ccccc3)N1[C@@H]2c1ccccc1OCCO`, the composite z-score in [1] was determined as 0.484; in [2], 1.05; in test [3], 0.0699; in [4], 0.922; in test [5], 1.32; in test [6], 1.04. The composite z-score with Lefty1 was 0.973; in test [8], 0.883; in test [10] it was 0.0516; in test [15], 0.299; in [16] it was -0.0566; with Torsin-1A (Homo sapiens) [17], 0.245. Moreover, the composite z-score with Torsin-1A (Homo sapiens) [18] is 0.243; in test [19] it was 1.34. The z-score in test [7] was -1.75; in test [9] it was -1.76 (inactive); in test [11], -4.28 (inactive); in test [12], -1.6 (inactive); in test [13] it was -1.7 (inactive); in test [14], -1.44 (inactive).

For the compound `C=C(COC)/C(=C/C[C@H](OC(=O)c1ccncc1)c1ccc(OCCO)cc1)c1cc(C(=O)OC)ccc1OC`, the composite z-score in test [1] was 1.14; in test [2], 1.18; in test [3], 0.918; in test [4], 0.763; in test [5], 1.38; in test [6] it was 0.329. Also, the composite z-score was 1.58 in the test with Lefty1; 0.622 in test [8]; 0.457 in [10]; 0.616 in test [15]; -0.0087 in test [16]; 0.229 with Torsin-1A (Homo sapiens) [17]. Moreover, the composite z-score was determined as 0.132 with Torsin-1A (Homo sapiens) [18] and 1.94 in [19]. The z-score in test [7] was -0.408; in [9], -0.265 (inactive); in [11] it was -3.86 (inactive); in test [12] it was -0.999 (inactive); in test [13] it was 5.8 (inactive); in test [14] it was 0.946 (inactive).

(Values after PubChem BioAssay.)
